The structures appear in SMILES notation. Values joined by “and” are separate entries in the source; they are usually repeats but may differ in a detail not shown here. Equal entries are not always repeated. Out of some 330,000 compounds screened, about 700 (0.21%) were called active.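 How the source made its calls: active means OD600 absorbance below the run mean of sample wells minus 3.6 SD, in any replicate (cut at about 0.56 in these data); inactive means the rest.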 The sample as a whole holds a higher share of actives than the screen did.

This assay is described as follows: E. coli growth inhibition, primary screen, OD600 (AID 1053175). The conditions noted are these: Escherichia coli growth, OD600, 23 h; active compounds read low.
As to `CCOC(=O)C1C2COc3cc(OC)ccc3C2N2C(=O)CN(Cc3ccc(C)cc3)C(=O)[C@@]12C` (stereo not given in full), the OD600 absorbance is 0.699 (inactive).
With `c1ccc(Cc2ccc(OCCn3ccnc3)cc2)cc1` the figure was 0.583 (inactive).
With `Cc1cccc(NC(=O)c2ccc([N+](=O)[O-])o2)c1` the figure was 0.475 (active); with `Cc1c(C(=O)NC(C)C2CC3CCC2C3)cccc1[N+](=O)[O-]` (stereo not given), 0.695 (inactive); with `Cc1cc(C)nc(NN=Cc2ccccc2OCc2ccccc2)n1`, 0.638 (inactive).
With `CC1CN(C(C)CO)C(=O)c2cc(NC(=O)Cn3cnnn3)ccc2OC1CN(C)Cc1ccc(Cl)c(Cl)c1` (stereo not given) the figure was 0.734 (inactive).
For the compound `CCc1ccc(NC(=O)CC(C)=NNC(=O)OCc2ccc(OC)cc2)cc1`, the OD600 absorbance is 0.657 (inactive).
With `OCCNc1nc(Nc2ccc(Cl)c(Cl)c2)nc2ccccc12` the figure was 0.392 (active); with `O=C(C=Cc1cccs1)N1CCC2(CC1)Oc1ccc(F)cc1C(=O)C21CC(c2ccccc2)=NO1` (stereo not given), 0.718 (inactive).
For the compound `COc1cc(C=NNC(=O)c2ccc(=O)[nH]n2)cc(OC)c1OC`, the OD600 absorbance was 0.774 (inactive).
With `CC1(C)CC2CC(C)(CN2C=Nc2sc3c(c2C#N)CC(C)(C)NC3(C)C)C1` (stereo not given) the figure was 0.649 (inactive).
As for `CCn1c(/C=C/c2ccc([N+](=O)[O-])o2)nc2ccccc2c1=O`, the OD600 absorbance was 0.629 (inactive).
For the compound `CCCCCCn1cc(C(=O)O)c(=O)c2cc(F)c(N3CCCCC3)cc21`, the OD600 absorbance is 0.628 (inactive).
For the compound `COC(=O)[C@]1(Cc2ccccc2)NC(c2ccc(-c3cc(C(C)=O)cs3)cc2)C2C(=O)N(C)C(=O)C21` (stereo not given in full), the OD600 absorbance was 0.738 (inactive).
With `CC(C)(C)OC(=O)C1=C(CO)CS[C@@H]2[C@H](NC(=O)Cc3ccccc3)C(=O)N12` the figure was 0.72 (inactive).
With `O=C(CC(O)(C(F)(F)F)C(F)(F)F)Nc1ccc(Cl)c(Cl)c1` the figure was 0.329 (active); with `Cc1nnc(NCCO)c2ccccc12`, 0.66 (inactive).
For `Cc1[nH]c2ccccc2c1C=NNC(=S)NC(C)C`, the OD600 absorbance is 0.649 (inactive).
With `O=C(NN=Cc1cccn1-c1cccc(C(=O)O)c1)Nc1ccccc1` the figure was 0.627 (inactive).
With `Cc1ccc(C=NNC(=O)Cn2cnc3ccccc32)o1` the figure was 0.676 (inactive); with `C/[N+]([O-])=C\c1ccc([N+](=O)[O-])o1`, 0.0665 (active).
With `COc1cc(C=NNC(=O)c2ccncc2)ccc1OC(=O)c1cccc(Br)c1` the figure was 0.605 (inactive).
Take `O=C(Nc1ccc(C(=O)N2CCOCC2)cc1)Nc1cccc(C(F)(F)F)c1`: the OD600 absorbance was 0.664 (inactive).
With `COc1ccc(C)cc1NC(=O)CCC(=O)Nc1nnc(C(F)(F)F)s1` the figure was 0.73 (inactive); with `CCOC1OC(C(N)=O)=CC(c2ccccc2)C1CCCO` (stereo not given), 0.702 (inactive) and 0.686 (inactive); with `O=C(CC=NOCc1ccc([N+](=O)[O-])cc1)Nc1ccc(Br)cc1`, 0.631 (inactive).
In the case of `[N-]=[N+]=NCC(Cc1ccccc1)N1CCN(Cc2ccccc2)CCC1=O` (stereo not given), the OD600 absorbance was 0.705 (inactive).
With `Nc1nnnn1N=Cc1ccc(O)cc1` the figure was 0.733 (inactive).
For the compound `CC1CC2OC(=O)[C@]3(C)C2C(OC3(C)O)[C@]2(C)C(=O)C=CC12` (stereo not given in full), the OD600 absorbance is 0.679 (inactive).
With `CCOc1cc(C=NNc2ncnc(Cl)c2N)ccc1O` the figure was 0.682 (inactive).
With `OCCCNc1nc(-c2ccccc2)c2cc(Cl)ccc2n1` the figure was 0.647 (inactive); with `NC(CCCN1CCCCC1)=NO`, 0.705 (inactive); with `O=C(O)c1cc2c(o1)CCCC2=NO`, 0.711 (inactive).
For the compound `COc1cc(C=Nn2cnnc2)ccc1OCCOc1ccccc1`, the OD600 absorbance is 0.782 (inactive).
Take `COC(=O)c1ccc(C=NNC(=O)C2CC(=O)N(c3ccc(F)cc3)C2)cc1` (stereo not given): the OD600 absorbance is 0.657 (inactive).
On to `CCN1/C(=C/c2ccc3ccc(C)cc3[n+]2CC)Sc2ccccc21`, for which the OD600 absorbance was 0.506 (active).
As to `COc1cc(NS(=O)(=O)c2ccc(NC(=O)c3ccc([N+](=O)[O-])cc3)cc2)ncn1`, the OD600 absorbance was 0.659 (inactive).
With `COc1cc(C=NNC(=O)c2ccc3c(c2)OCCO3)c(Br)c(Br)c1O`, the OD600 absorbance is 0.727 (inactive).
As for `CCOC(=O)C1C2COc3cc(OC)ccc3C2N2C(=O)N(c3cccc(F)c3)C(=O)[C@@]12C` (stereo not given in full), the OD600 absorbance was 0.694 (inactive) and 0.697 (inactive) and 0.645 (inactive).
With `O=[N+]([O-])c1ccc(C=NN2CCN(c3ccc(Cl)cc3)CC2)cc1` the figure was 0.805 (inactive); with `O=C(CCCN1C(=O)CCC1=O)Nc1ccc(Cl)c(C(F)(F)F)c1`, 0.702 (inactive); with `CC(=O)NC(=S)Nc1ccc(NC(=S)NC(=O)c2ccc([N+](=O)[O-])cc2)cc1`, 0.699 (inactive).
With `CC(=O)c1c(C)n([O-])c2ccccc2[n+]1=O` the figure was 0.186 (active).
With `C=Cc1ccc(C2=CC(=O)CC(c3ccc(OC)cc3)C2)cc1` (stereo not given) the figure was 0.663 (inactive); with `CCNC1CC(C)S(=O)(=O)c2sc(S(N)(=O)=O)cc21` (stereo not given), 0.681 (inactive); with `CC(/C=C/c1ccccc1)=NNc1nc(C)cc(C)n1`, 0.667 (inactive).
With `O=C(O)COc1ccc(C=NNC(=O)c2cccc3ccccc23)cc1`, the OD600 absorbance is 0.692 (inactive).
With `Cc1cccc(C(=O)OCC(=O)NC(C)C2CC3CCC2C3)c1O` (stereo not given) the figure was 0.676 (inactive); with `CN1C(=O)C2C(C=Cc3ccccc3)N3C(=O)CN(Cc4ccc(-c5ccccc5)cc4)C(=O)[C@@]3(Cc3ccccc3)C2C1=O` (stereo not given in full), 0.678 (inactive); with `S=c1[nH]nc(-c2ccncc2)n1N=Cc1cccc2ccccc12`, 0.739 (inactive).
With `CCOC(=O)C1C2COc3cc(OC)ccc3C2N2C(=O)N(c3ccc(C(F)(F)F)cc3)C(=O)[C@@]12C` (stereo not given in full) the figure was 0.696 (inactive) and 0.712 (inactive); with `C=CCSc1nsc(NC(=O)Nc2cccc(C(C)=O)c2)n1`, 0.61 (inactive).
With `Cc1cc(C)cc(C(=O)NC2C(=O)N3C(C(=O)O)=C(CSc4nnc(C)s4)CSC23)c1` (stereo not given) the figure was 0.684 (inactive); with `CCn1c(C)nc2cc(C(=O)NN=C(C)c3ccc(N4CCOCC4)cc3)ccc21`, 0.666 (inactive).
Regarding `Cc1ccc(CN(Cc2cccnc2)C(=S)Nc2cccc(Cl)c2C)cc1`, the OD600 absorbance was 0.672 (inactive).

These data come from PubChem BioAssay AID1053175 (ICCB-Longwood Screening Facility, Harvard Medical School, 2014).
